One assay concerns T1, MST3.
T1 construct: gene STK24

The next assay relates to T2, NDR1.
T2 construct: gene STK38
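Also: kd values determined as follow-up on hits from a single-replicate KINOMEscan panel screen.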

For `CS(=O)(=O)c1ccc(-c2c(-c3ncn[nH]3)sc(N3CCOCC3)c2C#N)cc1`, the equilibrium dissociation constant (Kd) in the assay on MST3 is greater than 10 µM.

`CSc1nn2c(=O)cc(N3CCOCC3)nc2n1Cc1cccc(C(F)(F)F)c1C` [GSK2363608] gave a Kd with MST4 greater than 10 µM.

For `COc1cc2ncn(-c3cc(OCC4CCCO4)c(C(N)=O)s3)c2cc1OC` (stereo not shown) [GSK204607], the affinity in the assay with MYLK4, expressed as Kd, was 500 nM.

In the assay with NDR1, `CC(C)(C)c1ccc(C(=O)Nc2cn3cc(Cl)ccc3n2)cc1` yielded a Kd greater than 10 µM.

(Values after article PMC5540273 (PLoS ONE, 2017).)
